Bioassay records as filed in PubChem BioAssay.
Nrf2 ARE act: qHTS of Nrf2 Activators; AREc32 ARE-luciferase reporter (MCF7-derived line), luminescence, 24 h; Potency, µM (series often up to 46.1 µM), for inactives: top-dose activation, most hits filed as activators; actives 0.31% (n = 410,000); AID 624171, 2012; note: potency is the fitted concentration of half-maximal effect; % of control where 0% means no effect; nearly all actives have a fitted effect of over 65% in size
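Cells of the AREc32 ARE-luciferase line are plated in OPTI-MEM containing 5% FBS and left overnight at 37 deg C. Compounds are pinned in, incubation continues 24 hr, and firefly luciferase signal is then measured.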
ELG1 DNA repair: qHTS screen for small molecules that inhibit ELG1-dependent DNA repair in human embryonic kidney (HEK293T) cells expressing luciferase-tagged ELG1; HEK293T ELG1-luciferase reporter, luminescence, 16 h; DNA damage induced by 5-fluorouridine; Potency, µM (top dose mostly 46.1 µM), inactives show top-dose activity change, negative = inhibition, actives largely listed as inhibitors; actives 2.3% (n = 330,000); AID 504467, 2011; note: potency is the fitted concentration of half-maximal effect; % is set by controls: 0 for no effect and ±100 for the full control effect; nearly all actives have a fitted effect of over 55% in size
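Reporter activity after DNA damage by 5-fluorouridine is monitored. Compound-treated cells incubate 16 hr at 37 °C, then ONE-Glo is added for 30 min before luminescence reading.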
IDH1 R132H inh: qHTS for Inhibitors of mutant isocitrate dehydrogenase 1 (IDH1): qHTS; IDH1-R132H enzyme, NADPH consumption, diaphorase/resazurin fluorescence; Isocitrate dehydrogenase [NADP] cytoplasmic (Homo sapiens), O75874; Potency, µM (titrated, usually from 76.6 µM), for the others: top-dose activity change, negative = inhibition, hits mostly inhibitors; AID 602179, 2012; actives 0.093% (n = 390,000); note: potency is the fitted concentration of half-maximal effect; % is set by controls: 0 for no effect and ±100 for the full control effect; nearly all actives have a fitted effect of over 65% in size
Target sequence (O75874 whole entry R132H, stated change not applied): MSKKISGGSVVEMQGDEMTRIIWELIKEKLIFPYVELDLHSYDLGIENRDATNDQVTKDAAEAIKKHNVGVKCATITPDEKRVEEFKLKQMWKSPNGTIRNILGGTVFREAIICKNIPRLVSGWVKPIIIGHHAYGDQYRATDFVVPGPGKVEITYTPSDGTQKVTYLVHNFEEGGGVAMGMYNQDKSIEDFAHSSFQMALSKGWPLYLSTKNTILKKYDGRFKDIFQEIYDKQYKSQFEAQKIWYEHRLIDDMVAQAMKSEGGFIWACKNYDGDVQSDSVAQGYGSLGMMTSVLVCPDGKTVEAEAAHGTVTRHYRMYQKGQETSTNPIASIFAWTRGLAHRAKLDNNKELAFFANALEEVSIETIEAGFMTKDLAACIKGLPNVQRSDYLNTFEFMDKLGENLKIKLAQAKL
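IDH1-R132H (0.5 ug/mL) preincubated 30 min with compound, then NADPH (0.016 mM) and alpha-KG (2 mM) added; 80 min at RT, pH 7.5. Remaining NADPH coupled via diaphorase/resazurin to fluorescence (540/590 nm); concentration-response curves normalized to no-enzyme control.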
Nrf2 block: Nrf2 qHTS screen for inhibitors; actives 2.1% (n = 360,000); AID 504444, 2011; Potency, µM (highest dose often 46 µM), for inactives: top-dose activity change, negative = inhibition, usual class: inhibitors; A549 ARE-Fluc reporter, luciferase luminescence, 18-24 h; note: potency is the fitted concentration of half-maximal effect; % is set by controls: 0 for no effect and ±100 for the full control effect; nearly all actives have a fitted effect of over 60% in size
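A549 ARE_Fluc cells (5000/well, 5% FBS OPTI-MEM) pre-incubated 2 h, then treated with compounds 18-24 h at 37C/5% CO2 in concentration-response. CellTiter-Fluor viability read first; BugLite luciferase luminescence after 15 min at room temperature gives Nrf2 activity.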
A549 tox: Nrf2 qHTS screen for inhibitors: counterscreen for cytotoxicity; Potency, µM (titrated, usually from 46 µM), inactives show at the top dose activity change, negative = cytotoxicity, usual class: inhibitors; actives 0.16% (n = 390,000); A549 ARE-Fluc cells, CellTiter-Fluor viability, 18-24 h; note: potency is the fitted concentration of half-maximal effect; % is set by controls: 0 for no effect and ±100 for the full control effect
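A549 ARE-Fluc cells in 5% FBS OPTI-MEM, 5000 cells/well, rested 2 h then exposed to compounds in concentration-response for 18-24 h at 37 °C. Viability by CellTiter-Fluor fluorescence (Ex 405/Em 525) after 30 min; luciferase luminescence (BugLite, 15 min, RT) read afterwards.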
IDH1 autofl: qHTS for Inhibitors of mutant isocitrate dehydrogenase 1 (IDH1): Cherrypicks Autofluorescence Interference. shares compounds with IDH1 R132H inh. Resorufin detection reagent fluorescence interference, cell-free. inhibition of signal, % at 51.2 µM. 750 tested, under 10 active;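 note: 0% = wells with normal resorufin and full inhibition = wells lacking resorufin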
WT IDH1 inh: qHTS for Inhibitors of mutant isocitrate dehydrogenase 1 (IDH1): Cherrypicks in WT IDH1; AID 623995, 2012; shares compounds with IDH1 R132H inh; actives 9% (n = 750); Potency, µM (top dose mostly 115 µM), without a hit: top-dose activity change, negative = inhibition, usual class: inhibitors; WT IDH1 enzyme, NADPH diaphorase/resazurin fluorescence;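 note: potency is the fitted concentration of half-maximal effect; 0% = full WT IDH1 enzyme control and full inhibition = no enzyme wells; nearly all actives have a fitted effect of over 55% in size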
Target sequence (O75874 whole entry, looked up): as the sequence (O75874 whole entry R132H, stated change not applied) above, with H132R counted along it
mIDH1 confirm: qHTS for Inhibitors of mutant isocitrate dehydrogenase 1 (IDH1): Confirmation of Cherrypicks. actives 83% (n = 750). IDH1 R132H enzyme, NADPH diaphorase/resazurin fluorescence. shares compounds with IDH1 R132H inh. Potency, µM (doses to about 76.6 µM), without a hit: at the highest dose activity change, negative = inhibition, most hits filed as inhibitors; note: potency is the fitted concentration of half-maximal effect; nearly all actives have a fitted effect of over 50% in size
* marks the source's active call; other numbers are inactive results; ? = inconclusive; / = no result given; [ ] = another dose, or the depositor's remark. Only some compounds are listed: those with a hit (about 3.8% of all), similar ones and a draw of the others. Calls come from the whole dose curve; as a rule, active = well fitted curve in the direction sought with a large enough effect; inconclusive = small, poorly fitted or top-dose-only effect, or another doubt; inactive = no such curve, though single readings can be large; an effect the other way counts as inactive or inconclusive.

SMILES | Nrf2 ARE act | ELG1 DNA repair | IDH1 R132H inh | Nrf2 block | A549 tox | IDH1 autofl | WT IDH1 inh | mIDH1 confirm
COCCNC(=O)C1CCCN(C(=O)c2ccc3ccccc3n2)CC1 (stereo not drawn) | -1% | / | / | / | / | / | / | /
Cc1ccc(C(=O)NNC(=O)c2ccc(S(=O)(=O)N(C)c3ccccc3)cc2)cc1 | -1% | -2% | -4% | -14% | -4% | / | / | /
CN1C=CC2=C(C#N)C(N)C(C#N)(C#N)[C@H](c3ccccc3)[C@H]2C1 (stereo partly drawn) | -1% | -23% | ? | 3% | -1% | 2 | 38% | ?
COc1ccc(NS(=O)(=O)c2ccc(NC(=S)NC(=O)/C=C/c3ccccc3)cc2)nn1 | 11% | -2% | ? | -28% | -13% | -7 | ? | 25µM*
COCCCNC(=O)C1CCCN(c2ncnc3onc(C)c23)C1 (stereo not drawn) | 3% | / | -3% | ? | 0% | / | / | /
O=c1[nH]c(=O)n(Cc2ccccc2)c2c1C(C(F)(F)F)(C(F)(F)F)N=C(c1ccco1)N2 | 2% | -6% | 7% | ? | / | / | / | /
CCOC(=O)c1c(NC(=O)CSc2cn(CCNC(=O)c3ccc(OC)c(OC)c3)c3ccccc23)sc2c1CCC2 | -1% | / | 2% | ? | -13% | / | / | /
C=CCn1cc(C(=O)NCCOC)c(=O)c2cc(S(=O)(=O)N(CC)CC)ccc21 | 0% | ? | 3% | -3% | -7% | / | / | /
Cc1ccc(-n2c(O)c(C=Nc3ccccc3-c3n[nH]c(=S)[nH]c3=O)c3ccccc3c2=O)c(C)c1 | 0%[9.22 µM] | 3% | ? | ? | ? | -5 | 79µM* | 35µM*
COc1ccc(C2c3c(-c4ccccc4)n[nH]c3C(=O)N2c2ccc(C(=O)O)cc2)c(OC)c1 (stereo not drawn) | -2% | / | 40µM* | 1% | -5% | 6 | ? | 28µM*
O=C1c2[nH]nc(-c3ccccc3O)c2C(c2cccc(OCc3ccccc3)c2)N1CCCO (stereo not drawn) | -1% | / | 45µM* | 10% | -4% | -11 | ? | 40µM*
CCN(CC)c1ccc(-c2nn3c(-c4n[nH]c5c4CCC5)nnc3s2)cc1 | 3% | 1% | ? | / | ? | 2 | -2% | 40µM*
Cc1ccc(-c2c3c(=O)n(C)c(=O)n(C)c3c3c(C)nc4ccccc4n23)cc1 | 0% | / | 7% | 1% | -4% | / | / | /
CCC(=O)N1CCc2cc(S(=O)(=O)NC(Cc3ccccc3)C(=O)Nc3ccc(C)cc3)ccc21 (stereo not drawn) | 0% | / | 2% | ? | 0% | / | / | /
COc1ccc(N2C(=O)CCSC23C(=O)N(Cc2ccc(F)cc2)c2ccccc23)cc1 (stereo not drawn) | 5% | / | 32µM* | -46% | -12% | -2 | -19% | 35µM*
Cc1ccc(S(=O)(=O)C(NC(=O)c2ccccc2)=C(Cl)Cl)cc1 | ? | / | -3% | 6% | ? | / | / | /
